Assay outcomes (PubChem BioAssay)
This is a sample that favours compounds with a hit; in the whole collection about 11% have one here.
BAZ2B inh = blocks human BAZ2B. AlphaScreen BAZ2B-H3K14Ac peptide displacement. AID 504333. Potency, µM (doses to about 114 µM), actives largely listed as inhibitors. hit rate 4.4% among 360,000; note: nearly all actives have a fitted effect of over 60% in size
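BAZ2B (50 nM) with biotin-H3(5-23)K14Ac peptide (50 nM) in PBS pH 7.4, 0.01% Tween-20, preformed 30 min, then compound 30 min at room temperature; top concentration 110uM. AlphaScreen streptavidin donor/nickel chelate acceptor beads (10 ug/mL final), 20 min dark, signal read.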
VDR inhibitor = vitamin D3 receptor (human) inhibition. Potency, µM, hits mostly inhibitors. hit rate 0.93% among 400,000. VDR-SRC2-3 peptide fluorescence polarization, 2 h
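Signal is fluorescence polarization, reporting how far test compounds block the interaction of VDR with the SRC2-3 coregulator peptide after a 2 h room-temperature incubation.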
HP1b chromo inh = blocks HP1-beta chromodomain binding to methylated histone tails; P83916; AlphaScreen HP1-beta / biotin-H3K9me3 peptide binding; Potency, µM (doses to about 114 µM), usual class: inhibitors; hit rate 0.56% among 390,000; AID 540317; note: nearly all actives have a fitted effect of over 70% in size
Target sequence (P83916 whole entry, looked up): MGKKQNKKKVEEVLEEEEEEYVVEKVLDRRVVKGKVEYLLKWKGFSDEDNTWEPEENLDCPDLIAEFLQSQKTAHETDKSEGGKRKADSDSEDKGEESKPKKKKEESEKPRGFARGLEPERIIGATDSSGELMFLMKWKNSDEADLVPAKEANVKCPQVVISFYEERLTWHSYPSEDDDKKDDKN
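AlphaScreen: HP1-beta (50 nM) preformed 30 min with biotin-H3(1-18)K9me3 peptide (50 nM) in PBS pH 7.4, 0.01% Tween-20. Compound added for 30 min at RT, then streptavidin donor/nickel chelate acceptor beads (10 ug/mL) for 30 min.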
PLK1 PBD inh = inhibitors of human PLK1 polo-box domain binding | AID 720504 | P53350 | Potency, µM, actives largely listed as inhibitors | Plk1 PBD binding of FITC phosphopeptide, fluorescence polarization | hit rate 2.8% among 360,000; note: series mostly up to about 57 µM; nearly all actives have a fitted effect of over 65% in size
JMJD2A Tudor = JMJD2A Tudor domain (human) inhibition; O75164; AlphaScreen JMJD2A-Tudor / H3K4me3 peptide binding; Potency, µM (series often up to 114 µM), most hits filed as inhibitors; hit rate 4.4% among 390,000; note: nearly all actives have a fitted effect of over 50% in size
G9a block = inhibitors of human histone lysine methyltransferase G9a | Q96KQ7 | G9a H3K9 monomethylation, AlphaScreen, 2 h | Potency, µM (doses to about 102 µM), actives largely listed as inhibitors | hit rate 8.8% among 350,000 | AID 504332; note: nearly all actives have a fitted effect of over 75% in size
Target sequence (Q96KQ7 913-1193 limits assumed): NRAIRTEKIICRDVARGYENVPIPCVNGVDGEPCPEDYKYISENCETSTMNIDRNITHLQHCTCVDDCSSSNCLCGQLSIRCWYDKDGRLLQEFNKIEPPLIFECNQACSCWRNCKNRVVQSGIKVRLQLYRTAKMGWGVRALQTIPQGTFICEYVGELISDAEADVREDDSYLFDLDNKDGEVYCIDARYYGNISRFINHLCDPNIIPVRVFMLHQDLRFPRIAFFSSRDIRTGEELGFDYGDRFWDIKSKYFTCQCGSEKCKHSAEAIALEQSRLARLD
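G9a (20 nM) preincubated 15 min RT with compounds, then 500 nM biotinylated H3K9 peptide and 20 uM SAM added; 2 h RT reaction. Monomethyl-H3K9 product detected by AlphaScreen with anti-H3K9me1 antibody, streptavidin donor and anti-rabbit IgG acceptor beads.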
Of the large screens only hits and unclear results are named; the others gave an inactive call; ! = a repeat was not active. Calls come from the whole dose curve; as a rule, active = well fitted curve in the direction sought with a large enough effect; inconclusive = small, poorly fitted or top-dose-only effect, or another doubt; inactive = no such curve, though single readings can be large; an effect the other way counts as inactive or inconclusive.

Cc1c(Cl)cccc1Nc1ncccc1C(=O)O	PLK1 PBD inh inconclusive, JMJD2A Tudor 25µM!
Cc1cc(C)c2c(n1)nn1c(C)c(CCC(=O)NCc3ccccc3Cl)c(C)nc21	none (no result: PLK1 PBD inh)
CC(C)[C@H](NC(=O)c1ccc(F)cc1)C(=O)NC1=NCCS1	JMJD2A Tudor 18µM
COc1ccc(Nc2ccc(S(=O)(=O)N3CCCCC3)cc2[N+](=O)[O-])cc1Cl	BAZ2B inh 8.9µM, HP1b chromo inh inconclusive, JMJD2A Tudor 5.6µM, G9a block 7.1µM
Cn1cccc1CC(=O)N/N=C/c1ccc(Cl)c([N+](=O)[O-])c1	BAZ2B inh 40µM, G9a block 50µM
CCOC(=O)C1CCN(C(c2ccccn2)c2c(C)[nH]c3ccccc23)CC1 (stereo unspecified)	VDR inhibitor inconclusive, HP1b chromo inh inconclusive, PLK1 PBD inh 12µM, JMJD2A Tudor inconclusive, G9a block 1.4µM
CC(=O)Oc1ccc(/C=N/NS(=O)(=O)c2ccc(C)cc2)c(OC(C)=O)c1	G9a block 40µM
COc1ccccc1CN1CCCCC1C(=O)O (stereo unspecified)	JMJD2A Tudor 35µM
N#C/C(=C\c1c[nH]c2ccccc12)C(=O)NC1CC1	none (no result: G9a block)
O=C(CCSCc1ccccc1F)NCc1ccc(F)cc1	none
Cc1nc(N2CCOCC2)c2c(C(=O)NCCc3ccccc3)c(C)oc2n1	none (no result: PLK1 PBD inh)
Cc1cc(C)cc(N(CCC#N)C(=O)COC(=O)C2CCN(S(=O)(=O)c3ccc(C)c(C)c3)CC2)c1	none
CCn1c(-c2ccccn2)nc2cc(S(=O)(=O)N(C)C)ccc21	G9a block 50µM
Cc1ccc(N2C(=O)C(CC(=O)Nc3cccc(F)c3)N(CCc3ccccc3F)C2=O)cc1 (stereo unspecified)	none (no result: PLK1 PBD inh)
Cc1cc(C(=O)NCCc2ccc(Cl)cc2)c2c(C)nn(-c3ccccc3)c2n1	none (no result: PLK1 PBD inh)
O=C(/C=C/c1cc2ccccc2o1)c1ccccc1O	BAZ2B inh 8.91µM, HP1b chromo inh inconclusive, JMJD2A Tudor 20µM (no result: G9a block)
COc1ccc(NC(=O)c2cc(OCCCN(C)C)nn2Cc2ccccc2)cc1	none (no result: BAZ2B inh, HP1b chromo inh, PLK1 PBD inh, JMJD2A Tudor, G9a block)
CCCN(CCC)C(=O)c1oc2ccccc2c1NC(=O)Cc1cccc(OC)c1	none
CN(C)S(=O)(=O)c1cccc(NC(=O)c2cccc(N3C(=O)CCC3=O)c2)c1	G9a block inconclusive
COc1ccc(OCC(=O)N/N=C/C=C/c2ccccc2)cc1	none
COc1ccc(N(C(C)C(=O)N/N=C/c2ccc(OC)c(OC)c2)S(C)(=O)=O)cc1 (stereo unspecified)	PLK1 PBD inh 30µM
C=CCN(CC=C)C(=S)NC(=O)c1ccc(-c2ccccc2)cc1	BAZ2B inh 6.3µM, JMJD2A Tudor inconclusive
COc1ccc(N2CCN(C(=O)c3ccc4ccccc4n3)CC2)cc1	G9a block 71µM
COc1ccc(S(=O)(=O)N2CCOCC2)cc1NC(=O)CCNC(=O)c1ccc([N+](=O)[O-])cc1	G9a block 3.5µM
CCc1ccc(Nc2n[n+](-c3ccccc3)c(-c3cccc(C)c3)s2)cc1	BAZ2B inh 35µM, JMJD2A Tudor 79µM
CCOc1ccc(N2C(=O)/C(=C/c3cc(OC)c(OC)c(OC)c3)N(CC(=O)OC)C2=S)cc1	BAZ2B inh inconclusive
CC(C)OCC(O)CCc1n[nH]c(=S)n1-c1ccccc1 (stereo unspecified)	JMJD2A Tudor 6.3µM, G9a block 3.5µM
COC(=O)[C@]1(Cc2ccccc2)N[C@H](CN(C)C(=O)Nc2ccc(OC)cc2)[C@@H]2C(=O)N(Cc3ccccc3)C(=O)[C@@H]21	none (no result: BAZ2B inh, G9a block)
CCOc1c(Br)cc(C2CC(=O)Nc3cc4c(cc32)OCO4)cc1OC (stereo unspecified)	JMJD2A Tudor inconclusive, G9a block inconclusive (no result: PLK1 PBD inh)
CCc1ccc(CNC(=O)Cn2nc(-c3ccc(C)cc3)ccc2=O)cc1	none (no result: PLK1 PBD inh)
CN(C)c1ccc(O)c2c1CC1CC3[C@@H](N(C)C)C(=O)C(C(N)=O)C(=O)[C@]3(O)C(=O)C1C2=O (stereo partly specified)	JMJD2A Tudor 8.9µM (no result: BAZ2B inh, G9a block)
CCC1(C)Cc2c(sc3nn[nH]c(=O)c23)CO1 (stereo unspecified)	PLK1 PBD inh 21µM, G9a block 40µM
O=C(NCCc1cccs1)c1ccc(Cn2c(SCc3cccc(F)c3)nc3cccnc32)cc1	none (no result: PLK1 PBD inh)
COc1ccc([S+](=O)([O-])N2CCN([S+](=O)([O-])c3ccc4c(c3)OCCO4)CC2)c(OC)c1	none (no result: BAZ2B inh, VDR inhibitor, HP1b chromo inh, PLK1 PBD inh, G9a block)
COC(=O)c1nnc(-c2ccccc2)c(-c2ccccc2)n1	G9a block 31.6µM
CC1=C2C(CCS2(=O)=O)CC2(C1)C(=O)OC(C)(C)OC2=O (stereo unspecified)	G9a block 50µM
c1ccc(-c2nn[nH]n2)nc1	BAZ2B inh 5.6µM, JMJD2A Tudor 7.1µM (no result: G9a block)
COc1cc(CCC(=O)N2CCN(c3ccccc3)CC2)cc(OC)c1OC	none
CCOC(=O)c1nc[nH]c1C	G9a block inconclusive
CCN1CCS/C1=C/C=C/C1=[N+](CC)CCS1	JMJD2A Tudor inconclusive, G9a block 50µM
NC(C(=O)O)c1nn[nH]n1 (stereo unspecified)	JMJD2A Tudor 10µM (no result: BAZ2B inh, PLK1 PBD inh, G9a block)
COc1cc(C)ccc1OCc1cc(C(=O)N2CCCCCC2)no1	VDR inhibitor inconclusive, PLK1 PBD inh 27µM, JMJD2A Tudor 16µM (no result: G9a block)
COc1ccc(NC(=S)NCCCN2CCCC2)cc1Cl	BAZ2B inh inconclusive, PLK1 PBD inh 18.9µM, G9a block 17.8µM
COc1ccc(/C=N/OCc2ccc(Br)cc2)c(OC)c1	none
Oc1ccc(-c2[nH]ncc2-c2ccc(Cl)cc2)c(O)c1	BAZ2B inh inconclusive, JMJD2A Tudor inconclusive
O=C(Cn1cc(S(=O)(=O)N2CCCC2)c(S(=O)(=O)N2CCCC2)c1)Nc1ccccc1	none (no result: PLK1 PBD inh)
CCNC(=O)N1c2ccc(OC)cc2C(C)=CC1(C)C	BAZ2B inh inconclusive, G9a block 50µM
Cc1ccc(-n2cc[nH]c2=S)cc1C	JMJD2A Tudor 35µM, G9a block inconclusive
Cc1ccc(-c2nc(C)c(CCNS(=O)(=O)c3ccccc3F)s2)cc1	none (no result: PLK1 PBD inh)
Cc1cc(N2C(=O)C(O)=C(C(=O)c3ccc(C)o3)C2c2cccc(Oc3ccccc3)c2)no1 (stereo unspecified)	VDR inhibitor inconclusive, PLK1 PBD inh 24µM, JMJD2A Tudor 35µM (no result: G9a block)
